GDH-TPI counter-1 = GDH-TPI coupled enzyme inhibition counter-screen; GDH-TPI coupled enzyme counterscreen, NADH absorbance; inhibition, % at 4.8 µM; hit rate 1.2% among 360,000; in the data active means inhibition above about 30%;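 further: 0% = DMSO wells and 100% = wells lacking the enzyme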
Mtb UGM inh = Mtb UDP-galactopyranose mutase inhibition; P9WIQ1; purified UGM, fluorescence polarization probe displacement; inhibition, % at 10 µM; hit rate 0.06% among 320,000; AID 504406; in the data active means inhibition above about 10%, passing the limit was not always enough
Mtb FBA inh = inhibits M. tuberculosis FBA enzyme | P9WQA3 | purified M. tuberculosis FBA, fluorescence read-out | inhibition, % at 1 µM | hit rate 2.3% among 360,000;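 further: 0% = vehicle and 100% = reference inhibitor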
Mtb bLac sens = beta-lactam sensitization of Mtb H37Rv. M. tuberculosis H37Rv growth with meropenem, percent inhibition. inhibition, % at 25 µM. hit rate 0.27% among 330,000; call rule not given here;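 further: growth measured after seven days incubation then overnight dye step; 0% = bacteria only wells and 100% = bacteria with antibiotic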
Rv3671c protease = inhibitors of M. tuberculosis serine protease Rv3671c | P9WHR9 | inhibition, % at 5.96 µM | hit rate 0.048% among 320,000 | AID 2606; in the data active means inhibition above about 38%;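 further: extracellular domain of Rv3671c used as enzyme; 0% = enzyme with DMSO and 100% = no enzyme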
Target sequence (P9WHR9 whole entry, looked up, the tested form may be a part): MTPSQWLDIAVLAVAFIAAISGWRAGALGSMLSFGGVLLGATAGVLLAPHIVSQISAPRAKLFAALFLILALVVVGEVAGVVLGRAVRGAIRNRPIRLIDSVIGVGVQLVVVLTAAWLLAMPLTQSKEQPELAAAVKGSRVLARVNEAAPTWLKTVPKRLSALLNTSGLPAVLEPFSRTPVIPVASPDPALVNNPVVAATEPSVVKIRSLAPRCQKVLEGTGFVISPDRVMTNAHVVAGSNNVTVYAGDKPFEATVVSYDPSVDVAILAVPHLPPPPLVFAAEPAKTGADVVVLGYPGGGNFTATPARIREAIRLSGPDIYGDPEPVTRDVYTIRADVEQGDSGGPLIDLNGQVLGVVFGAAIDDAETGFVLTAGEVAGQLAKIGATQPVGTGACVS
Mtb FBA confirm = confirmation of M. tuberculosis fructose-bisphosphate aldolase inhibitors | inhibition, % at 1 µM | hit rate 78% among 5,600 | purified M. tuberculosis FBA, fluorescence read-out | AID 651616 | shares compounds with Mtb FBA inh;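 further: 0% = vehicle wells and 100% = reference inhibitor wells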
GDH-TPI counter-2 = inhibits GDH-TPI coupling enzymes, flagging Mtb FBA hits. shares compounds with Mtb FBA inh. GDH-TPI coupled enzyme counterscreen, fluorescence. AID 652141. inhibition, % at 1 µM. hit rate 81% among 5,600; in the data active means inhibition above about 10%
* hit, by the source's call; · = no result shown; + = active, no number; ! = not confirmed by another sample. Most compounds without a hit are left out; they make up all but 3.5% or so of the library. Unless noted, no stated cut-off is given here; in the data, active means inhibition above about 27%; inactive means the rest.

SMILES	GDH-TPI counter-1	Mtb UGM inh	Mtb FBA inh	Mtb bLac sens	Rv3671c protease	Mtb FBA confirm	GDH-TPI counter-2
CC(C)OC(=O)c1cccnc1N1CCN(c2cccc(Cl)c2)CC1	-1.6	-2.5	-2.9	8.3	-2.9	·	·
C#CCOCCOCCOCCNc1nc(N2CCN(C(=O)[C@H](CCCN=C(N)N)n3cc(C(N)[C@@H](C)CC)nn3)CC2)nc(N2CCN(C(=O)[C@H](CCC(=O)O)n3cc([C@@H](N)CO)nn3)CC2)n1 (some centres not stated)	5.2	-1.8	0.5	1.3	-2.9	·	·
Cc1cc(OCC(=O)NCCCN2CCOCC2)c2c(C)cc(=O)oc2c1	4.8	-1.4	61.1*	4.8	4.5	137.7*	141.8*
COc1cc(Cn2c3ccc(NC(=S)NCc4ccc(C)cc4)cc3c(=O)n2C)ccc1F	6.2	·	37.6*	·	·	180.0*	137.9*
C=CCNC(=O)C(C#N)c1nc2ccccc2nc1N1CCCCCC1 (configuration not stated)	15.1	0.0	40.8*	64.5	3.3	+	+
CCc1noc(C)c1C(=O)N1CCN(S(=O)(=O)c2ccc(Cl)cc2)CC1	-9.6	4.0	33.3*	-5.6	4.0	94.4*	79.0*
CCOC(=O)c1cc2c(s1)-c1ccccc1CC2	19.5	1.7	49.1*	7.4	0.8	6.7	0.1
C[C@H](O)[C@@H]1C(=O)N2CCc3c([nH]c4ccccc34)[C@@H]2C[C@@H]1N(C)C(=O)NC1CCCCC1	10.9	·	87.0*	·	·	156.9*	116.1*
Cc1ccccc1CC(=O)Nc1ccc2c(c1)c(=O)n(C)n2-c1ccccc1F	12.6	·	104.4*	·	·	82.1*	72.4*
COc1ccc(CC(=O)N2CCN(C(=O)Cc3ccc(OC)cc3)CC2)cc1	1.2	2.1	4.4	-3.8	6.2	·	·
Cc1cc(=O)n2cccc(O)c2n1	5.7	-0.3	74.8*	-1.9	-5.1	+	+
CCCCCCc1c(C)c2ccc(OCC(=O)N3CCC[C@H]3C(=O)O)c(C)c2oc1=O	27.4	-0.3	81.0*	-1.3	-2.0	148.1*	113.2*
CCOC(=O)C(C)Oc1cc(C)cc2oc(=O)c3c(c12)CCCC3 (configuration not stated)	12.7	·	75.3*	7.9	-5.8	65.3*	61.5*
C=CCNC(=S)Nc1ccc(N(C)C)cc1	0.7	-2.4	-0.4	-14.9	-0.2	·	·
O=C1c2ccccc2C(=O)c2c1cccc2N1CCCC1	13.9	1.2	-1.7	25.0	-36.4	·	·
CC(=O)NCCc1c(C)n(Cc2ccccc2)c2ccccc12	2.5	0.0	-3.1	2.1	3.6	·	·
CN(C)S(=O)(=O)c1ccc(S(=O)(=O)Nc2ccc3c(c2)oc2ccccc23)cc1	9.5	-0.1	-0.7	6.4	1.1	·	·
CC1CCCC(C)N1C(=O)COc1ccc(C(=O)N/N=C/c2ccc(C(=O)O)cc2)cc1 (configuration not stated)	-0.6	-1.5	60.0*	-0.6	6.5	119.7*	96.8*
O=C(NCc1ccco1)C1CCN(c2ccc(N3CCOCC3)nn2)CC1	0.5	0.7	27.2*	-1.4	8.4	-2.5	-2.8
C/C(=N/NC(=O)CCCOc1ccc(Cl)cc1Cl)c1ccc(C)o1	13.7	-0.3	0.5	0.1	-2.8	·	·
O=C(Nc1ccccc1)c1cccc(S(=O)(=O)Oc2ccc([N+](=O)[O-])cc2)c1	-2.6	3.9	0.6	-0.1	-13.1	·	·
CCOc1ccc(NC(=O)C(CC)n2nc(C)c3c(C)n(-c4ccccc4)nc3c2=O)cc1 (configuration not stated)	3.9	-0.4	1.9	-1.5	11.3	·	·
CC1CC(C)CN(C(=O)c2cc3c(=O)n4ccccc4nc3s2)C1 (configuration not stated)	8.2	-1.8	52.7*	6.6	8.6	+	+
COc1ccc(OC)c(CCNC(=O)c2ccc3c(c2)N(Cc2ccccc2)CCS3)c1	7.7	-3.2	7.8	1.1	3.4	·	·
COCCSc1ccccc1C(=O)Nc1ccccc1C#N	-5.8	1.8	-1.5	-3.0	-0.6	·	·
SMILES	GDH-TPI counter-1	Mtb UGM inh	Mtb FBA inh	Mtb bLac sens	Rv3671c protease	Mtb FBA confirm	GDH-TPI counter-2
Cn1c(C(=O)N[C@@H](Cc2ccccc2)C(=O)O)cc2cc(F)ccc21	-9.5	1.1	8.4	-4.8	9.2	·	·
Cc1nc2ccccn2c1C(=O)N/N=C/c1ccccc1Cl	22.2	-0.7	-1.7	0.0	3.0	·	·
COc1cccc(CNC(=O)CCCC(=O)NC(C)CCc2ccccc2)c1 (configuration not stated)	-7.4	-0.5	2.0	-18.9	5.1	·	·
O=C(O)CCN(CCC(=O)O)c1ccccc1	0.6	-0.7	2.5	-10.1	2.9	·	·
CN(C)/C=N/c1nc2nccc(-c3ccc(Cl)cc3)n2n1	19.1	-1.2	72.2*	-8.9	2.5	-4.2	-5.0
CCn1c(SC(=O)NC2CCCCC2)nnc1-c1cccs1	15.9	1.4	45.5*	-4.3	0.9	-2.4	-0.4
Cc1cc(=O)oc2cc(OC(C)C)ccc12	10.3	-1.5	73.1*	4.6	0.7	+	178.1*
CCN(CC)c1ccc(/C=N/N(c2ccccc2)c2ccccc2)c(O)c1	14.1	1.0	-2.8	31.6	-4.0	·	·
Cc1ccc(/C(O)=C2\C(=O)C(=O)N(Cc3cccnc3)C2c2ccccc2[N+](=O)[O-])cc1 (configuration not stated)	22.3	-0.1	-2.5	-0.4	-3.4	·	·
COc1ccc(CNC(=O)C[C@H]2C[C@H](C(=O)N3CCCCC3)[C@@]3(C)c4[nH]c5cc(-c6ccco6)ccc5c4CCN3C2=O)cc1OC	10.4	·	28.1*	·	·	78.7*	56.4*
COc1ccc2oc(C(=O)OCC(=O)N(CCC#N)c3ccccc3)c(C)c2c1	-1.0	0.1	39.2*	-1.9	-1.5	1.2	-5.2
Cc1cc(C)n2cc(CSc3nnnn3C)nc2n1	6.0	0.6	27.9*	-5.3	-6.6	+	187.4*
CN(Cc1cnc2nc(N)nc(N)c2n1)c1ccc(C(=O)N[C@@H](CCC(=O)O)C(=O)O)cc1	15.0	-0.2	108.0*!	-0.4	2.6	119.1*	108.4*
CSc1ccc(/C=C/C(=O)OCC(=O)NC2CCS(=O)(=O)C2)cc1 (configuration not stated)	34.8*	-1.5	63.9*	-3.3	-7.8	36.6*	24.4*
O=C(Nc1nncs1)Oc1ccccc1	7.5	2.1	0.3	-6.2	-2.9	·	·
Cc1csc(CN(C)C(=O)C2CCC(=O)N(CCN(C)C)C2)n1 (configuration not stated)	4.3	0.6	-1.7	-1.9	-15.8	·	·
